Fewer than 10 of roughly 120,000 compounds were called active. Not shown: some 4% with an inconclusive outcome. Calls come from the whole dose curve; as a rule, active = well fitted curve in the direction sought with a large enough effect in the signal ratio (not every such curve was filed as active); inconclusive = small, poorly fitted or top-dose-only effect, or a change in a side signal; inactive = no such curve, though single readings can be large or run the other way; the % refers to the signal ratio. The list is a sample of the results.
Molecular target: Inositol monophosphatase 1 (Rattus norvegicus) (UniProt P97697)
Sequence (P97697 whole entry, looked up): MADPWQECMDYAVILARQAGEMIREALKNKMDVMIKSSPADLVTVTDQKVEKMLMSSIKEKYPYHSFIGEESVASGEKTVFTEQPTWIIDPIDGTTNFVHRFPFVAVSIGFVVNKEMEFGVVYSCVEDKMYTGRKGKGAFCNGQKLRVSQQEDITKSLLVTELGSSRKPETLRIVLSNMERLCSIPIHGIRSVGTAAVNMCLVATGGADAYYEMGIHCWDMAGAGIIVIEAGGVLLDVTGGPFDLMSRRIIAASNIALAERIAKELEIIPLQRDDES
Assay: qHTS Assay for Identifying the Cell-Membrane Permeable IMPase Inhibitors;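 note: higher means more IMPase inhibition seen as more IP1 and lower FRET ratio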
Details: CHO-M1 cells, HTRF TR-FRET ratio; series mostly up to 46.1 µM
From the text: NCGC IMPase Assay Overview
Lithium has been widely used for the treatment of bipolar disorder. But lithium has a narrow therapeutic index and it can cause side effects such as thirst, weight gain, tremor, polyuria and memory problems. Although the mechanism for lithium action in treatment of bipolar disorder is still not fully understood, inhibition of inositol monophosphatase (IMPase) and the subsequent depletion of the inositol pool in living cells have been implicated as the primary therapeutic benefit of lithium therapy. Therefore, a selective IMPase inhibitor with reduced side effects might be a good drug candidate to replace lithium for the treatment of bipolar disorder. Several IMPase inhibitors have been discovered previously. However, they are not suitable for therapeutic use because of their poor cell membrane penetrability or oral bioavailability; the development of new cell-permeable IMPase inhibitors is needed.
IMPase catalyzes the hydrolysis of inositol-1-phosphate (IP1) to release free inositol. Binding of an agonist to a Gq coupled GPCR results in the activation of PLC, which hydrolyzes the PIP2 to form inositol-1,4,5-trisphosphate (IP3) and diacyl glycerol (DAG). While DAG activates protein kinase C (PKC), IP3 triggers the elevation of intracellular free Ca2+. The IP3 is very rapidly inactivated by hydrolysis to IP2, IP1 and then inositol by a series of enzymes including IMPase. Free inositols are used for synthesis of PI and thus start another inositol cycle.
To identify new cell-permeable IMPase inhibitors, we developed a cell-based IMPase assay in which the cytosolic IP1 is measured by a time-resolved fluorescence resonance energy transfer (TR-FRET) assay. In this assay, an IP1 specific antibody is used to detect the labeled IP1 tracer. When the cell lysate contains the elevated IP1 due to the inhibition of IMPase, the TR-FRET between the labeled antibody and IP1 tracer is disrupted resulting in a reduction in the total signal. Since the TR-FRET is used, this cell-based assay is a homogenous assay without cell wash and medium change that is suitable for assay miniaturization and HTS.
NCGC IMPase Assay Protocol Summary
A Chinese hamster ovary (CHO) cell line stably expressing the M1 receptor (CHO-M1) was obtained from ATCC and maintained in F-12 Kaighn's media (Invitrogen, Carlsbad, CA, 21127) supplemented with 10 % FBS, 100 units/ml penicillin, 100 ug/ml streptomycin and 250 ug/ml geneticin at 37C, 5% CO2 in a humidified atmosphere. Before the assay, aliquots of cells were frozen and stored at -135C. The assay was performed in 1536-well format. Data are reported for both the ratio of the two emission wavelengths, and also for the component 'donor' channel, Em2=620. […] AC50 values were determined from concentration-response data modeled with the standard Hill equation.
IMPase 1536-well assay protocol:
(1) Plate 4 ul/well (2000 cells) of cell suspension from frozen CHO-M1 Cells in white, tissue culture treated 1536-well plates that are cultured at 37C, 5 % CO2 for 16 to 30 hours.
(2) Add 23 nl/well of compound in DMSO solution. The final titration for each compound was between 0.6 nM and 46 uM.
(3) Add 1 ul of carbachol (50 uM in stimulation buffer containing10mM HEPES, 1mM CaCl2, 0.5 mM MgCl2, 4.2 mM KCl, 146 mM NaCl, 5.5 mM glucose, 50mM LiCl, pH 7.4.
(4) Incubation at 37C, 5 % CO2 for 30 min.
(5) Add 1 ul/well of d2-conjugated IP1 (d2-IP1) and 1 ul/well of Eu+ cryptate conjugated anti-IP1 antibody (Eu+-Ab) prepared in the cell lysis buffer, both from the IP-One kit (Cisbio, MA).
(6) Incubate at room temperature for 10 minutes.
(7) Detect the assay plate (Ex = 320, Em1 =665 and Em2 620) in a ViewLux plate reader.
inositol monophosphatase, IMPase, IMPase inhibitor, lithium, bipolar disorder, IP-One, HTRF, qHTS, NIH roadmap, NCGC
Note: In the gene ID and protein GI references for this assay, rat IMPase is referenced instead of hampster as hamster accession numbers were not available.

outcome, inactive:
O=C(Nc1ccc(O)c(-c2nc3ccccc3o2)c1)c1ccc(-c2cccc(Cl)c2)o1, CC1CCCCN1CC(=O)N1CCCc2c1c(=O)oc1ccc(OCc3ccccc3)cc21 (configuration not stated), COc1ccc(C2(Nc3cccc(F)c3)C(=O)c3ccccc3C2=O)cc1, Cc1ccc(C(=O)CSc2nc(-c3ccccc3)nc3c2CCCC3)c(C)c1, CCOc1ccc(S(=O)(=O)N/N=C(\C)c2ccc(Cl)c(Cl)c2Cl)cc1, Cc1ccc(C(=O)CC2(O)C(=O)N(CCc3ccccc3)c3ccc(Br)cc32)cc1 (configuration not stated), COc1ccc2oc(-c3cccc(NC(=O)CSc4ccc(Cl)cc4)c3)nc2c1, CCCC(=O)Nc1ccc2oc(-c3ccc(O)c(Br)c3)nc2c1, COc1cccc(C(=O)Nc2ccc3oc(-c4ccc5ccccc5c4)nc3c2)c1, Cc1cccc(C(CC(=O)NCC2(c3ccccc3)CCCC2)c2ccccc2)c1O (configuration not stated), Cc1ccc(OCC(=O)Nc2ccccc2Sc2ccc(Cl)cc2)c([N+](=O)[O-])n1, CN(C(=O)CSc1nnc(-c2n[nH]c3ccccc23)o1)c1ccccc1, CC(=O)NC(Cc1ccccc1)C(=O)NC1CCN(c2ncccc2[N+](=O)[O-])CC1 (configuration not stated), COc1ccc(/C=C/C(=O)OCC(=O)NCc2cccs2)cc1OC, COc1ccc(S(=O)(=O)Nc2cc3c(C(=O)OC(C)C)c(C)oc3c3ccccc23)cc1, CCOC(=O)c1c(C)oc2ccc(N(C(=O)c3ccncc3)S(=O)(=O)c3ccc(CC)cc3)cc12, CCCCOC(=O)/C(C#N)=C/c1ccc(-c2cccc(C(F)(F)F)c2)o1, CCc1ccccc1NC(=O)CSc1nc(C)c(C(=O)Nc2ccccc2)c(-c2ccc(Cl)cc2)c1C#N, Oc1ccccc1-c1nc(/C=C/c2ccc(F)cc2)no1, COc1ccc(NC(=O)CSC2=Nc3ccccc3C3=NC(CC(=O)NCc4ccccc4OC)C(=O)N23)cc1Cl (configuration not stated), COc1ccc(C(C(=O)NC2CCCCC2)N(C(=O)CCl)c2ccccc2Cl)cc1 (configuration not stated), COc1ccc(S(=O)(=O)NCCc2cc3ccc(C)c(C)c3[nH]c2=O)cc1, COc1ccc2c(CN3CCN(S(=O)(=O)c4cccs4)CC3)cc(=O)oc2c1, CC(=O)Nc1ccc(NC(=O)CSc2nnc3c4cc(Br)ccc4n(C)c3n2)cc1, CCc1ccccc1NS(=O)(=O)c1ccc2nc(-c3ccccc3)[nH]c2c1, COC(=O)c1ccc(-c2nc3cc(NC(C)=O)ccc3o2)cc1, CCCOc1ccc(NC(=O)C2OC3OC(C)(C)OC3C3OC(C)(C)OC23)cc1 (configuration not stated), O=C(Nc1nnc(SCc2ccccc2Cl)s1)c1cccc([N+](=O)[O-])c1, CC1=C(C(=O)OCc2ccc(C)cc2)C(c2c(Cl)cccc2Cl)CC(=O)N1 (configuration not stated), CC(C)Cn1c(-c2ccc(S(=O)(=O)N3CCOCC3)cc2)csc1=Nc1cc(Cl)ccc1Cl, CN(Cc1cccs1)C(=O)Cc1c[nH]c2ccccc12, CCC(C)c1ccc2oc(-c3ccc(NC(=O)c4cc5ccccc5o4)cc3)nc2c1 (configuration not stated), Cc1cc2nc(-c3ccc(NC(=O)c4cc5ccccc5o4)cc3)oc2cc1C, COc1cc(C2c3c(oc4ccccc4c3=O)C(=O)N2c2nc(C)c(C)s2)ccc1O (configuration not stated), COc1ccc(C)cc1N(CC(=O)N1CCC(C)CC1)S(=O)(=O)c1ccc(C)cc1, Cc1ccc(-c2cc(C(F)(F)F)c(C#N)c(SCC(=O)Nc3ccccc3)n2)cc1, CN(C)c1ccc(/C=N/N(Cc2ccccc2)c2ccccc2)cc1, CC(=O)NC1C(Oc2ccc(C)cc2)OC2COC(c3ccco3)OC2C1O (configuration not stated), COCCNC(=O)CSc1nc(-c2ccccc2)[nH]c1-c1ccc(C)cc1, CCOc1ccc(/C=N/NC(N)=S)cc1, O=C(CSc1nc(-c2cccc(F)c2)[nH]c1-c1ccccc1)Nc1ccc2c(c1)OCO2, CCc1cccc(C)c1Nc1c(-c2ccc(N(C)C)cc2)nc2ncccn12, Cc1nnc(SCC(=O)N2CCOCC2)[nH]c1=O, Cc1cc([N+](=O)[O-])ccc1NC(=O)C1CCCO1 (configuration not stated), CCCn1c(NCc2ccc(N(CC)CC)cc2)nc2ccccc21, COc1ccc(Cl)cc1NC(=O)NCC1CCN(Cc2ccccc2F)CC1, Cc1cc2ccccc2n1CCNC(=O)c1ccc(F)cc1, CN(C)CCCO/N=C(\c1ccccc1)c1ccncc1, CCCCNC(=O)CSc1nc2ccc(NC(=O)CSc3nnc(N)s3)cc2s1, CCOC(=O)c1cc(NC(=O)c2ccc(F)cc2)c(=O)n2c1oc1ccccc12, Cn1c(=O)[nH]c(=O)c2c1nc(NCCc1ccccc1)n2Cc1ccc(F)cc1, COc1ccc(NC(=O)c2ccco2)cc1NC(=O)COc1ccc(C)c(C)c1, CCN(c1ccc(NC(=O)COC(=O)CCc2nc3ccccc3n2-c2ccccc2)cc1)C(C)C, COC(=O)c1c(NC(=O)CN2C(=O)NC(CCc3ccccc3)C2=O)sc2c1CCCCC2 (configuration not stated), Cn1c(=O)c2c(nc(NCCc3ccccc3)n2Cc2ccccc2Br)n(C)c1=O, COc1ccccc1CNC(=O)CN1CCC(n2cnc3cc(F)ccc32)CC1, Cc1ccc(NC2=C(c3ccc(C(F)(F)F)cc3)C(=O)c3ccccc32)cc1F, CCOC(=O)c1cnc2c(C)cc(C)cc2c1Nc1ccc(N2CCOCC2)cc1, CC(=O)Nc1ccc(Nc2c([N+](=O)[O-])cc(S(C)(=O)=O)cc2[N+](=O)[O-])cc1, COc1cccc(NC(=O)C(Sc2nc3ccccc3c(=O)n2CC(C)C)c2ccccc2)c1 (configuration not stated), CC(C)c1ccc(S(=O)(=O)Nc2ccc(O)c(Sc3nc4ccccc4s3)c2)cc1, COc1ccc(CCNC(=O)CSc2nc(-c3ccc(OC)c(OC)c3)ccc2C#N)cc1, COc1ccc(C(=O)COC(=O)CCCC(=O)Nc2cc(C(F)(F)F)ccc2Cl)cc1, COc1cc(C(=O)N(Cc2ccc(C(C)C)cc2)C2CCS(=O)(=O)C2)cc(OC)c1OC (configuration not stated), CCCC(=O)Nc1cc2nn(-c3ccccc3)nc2cc1C, Cc1ccc2oc3c(c(=O)c2c1)C(c1ccc(O)cc1)N(Cc1ccc2c(c1)OCO2)C3=O (configuration not stated), Cc1[nH]c2ccccc2c1/C=N/NC(=O)CNC(=O)c1ccc2c(c1)OCO2, Cc1ccccc1NC(=O)CSC1=NCCN1, COc1ccccc1OCCCn1c(-c2ccc(Cl)cc2)nc2ccccc2c1=O, Cc1cc(C)c[n+](-c2nc3ccccc3nc2[N-]S(=O)(=O)c2cccs2)c1, CC1CCCN(Cc2c(O)ccc3c(=O)c(Oc4ccc(C(C)(C)C)cc4)c(C(F)(F)F)oc23)C1 (configuration not stated), CCn1c(=O)c(=O)n(CC)c2cc(N3CCCCC3)c(NC(=O)c3cccc(F)c3)cc21, COc1cccc(CNC(=O)CCc2nc(-c3ccc(C)cc3)no2)c1, COc1cc(OC)c(C2C=C(C(=O)O)Nc3ncnn32)cc1OC (configuration not stated), CCCn1c(N)c(C(=O)CSc2nnc(-c3cccnc3)n2-c2ccc(C)cc2C)c(=O)[nH]c1=O, CCCCCC(=O)NC(=S)NNC(=O)c1ccc([N+](=O)[O-])cc1, CCOC(=O)c1c(-c2ccc(OC)cc2)oc2ccc(OCc3ccc(C(=O)OC)cc3)cc12, CC(C)c1ccc(OCC(=O)N(Cc2ccc(N(C)C)cc2)C2CCS(=O)(=O)C2)cc1 (configuration not stated), CCN(C(=O)Cn1cc(S(=O)(=O)N2CCN(c3ccccc3F)CC2)c2ccccc2c1=O)c1ccc(C)c(C)c1, Cc1nn(Cc2ccc(Cl)cc2)c(Cl)c1/C=N/NC(=O)CNc1ccccc1F, CC(C)(C)c1ccc(C(=O)NCc2nnc(SCC(=O)N3CCCc4ccccc43)n2-c2ccccc2)cc1, COc1ccccc1N1CCN(CC(=O)NC(=O)NCc2ccco2)CC1, CC(=O)N1CCN(CC(=O)Nc2ccc(SC(F)F)cc2)CC1, Cc1ccc(Cl)cc1NC(=O)/C(C#N)=C\c1cn(Cc2ccc(F)cc2)c2ccccc12, COc1ccc(NS(=O)(=O)c2ccc(NC(=S)NC(=O)/C=C/c3ccc(C)cc3)cc2)nn1, N#CCOc1ccc(C2=NO[C@@H]3[C@@H]4C[C@@H]([C@H]5C(=O)N(c6ccc7c(c6)OCO7)C(=O)[C@@H]45)[C@H]23)cc1, Cc1ccc(S(=O)(=O)c2nc(-c3cccs3)oc2N2CCCCC2)cc1, CCCCn1c(=O)c(CCC(=O)OCC(=O)Nc2ccc(C)c(Cl)c2)nc2ccccc21, Cc1c(Cl)cccc1NC(=O)Cn1cc(C(=O)c2cccs2)c2ccccc21, O=C(CCc1ccc(S(=O)(=O)N2CCOCC2)cc1)NN=C1CCCCCCC1, Cc1ccc(CN2C(=O)SC(Nc3ccccc3)C2=O)cc1 (configuration not stated), COc1ccc(CCNC(=O)/C(C#N)=C2\N=C(NC(=O)c3cccs3)c3ccccc32)cc1, CCc1c(C)sc(NC(=O)C2c3ccccc3Oc3ccccc32)c1C(=O)OC(C)C, COc1ccc(/C(C)=N/Nc2cc(C(F)(F)F)ccc2Cl)c(OC)c1, Cc1ccccc1-c1nc2cc(NC(=O)c3cccc(OCCC(C)C)c3)ccc2o1, CCCc1c(C)nc2c(Br)cccc2c1Cl, CCCCCNC(=O)c1cccnc1SCC(=O)Nc1ccccc1OC

From PubChem BioAssay AID901 (National Center for Advancing Translational Sciences (NCATS), 2007)
